# According to PubChem BioAssay:
# Active and inactive are the calls of the source. Cut-off read from the data, not from the text of the source, unless noted: active = inhibition above about 80%; inactive = the rest.
# Experiments:
# [1] = growth inhibition, single agent or in combination, cell-based, chromothripsis tumors, cisplatin or BGB combos (AID 1671449); settings: LFS_MB_P medulloblastoma cells;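 note: cells exposed for 96 hours; 0% = vehicle DMSO and 100% = killing by high DMSO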
# [2] = growth inhibition, single agent and combos, cell-based, chromothripsis tumors, cisplatin or BGB combos (AID 1671450); settings: HDN33 neuroblastoma cells, stronger effect = higher value;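 note: cells exposed to compound for four days; 0% = vehicle DMSO and 100% = cell killing by high DMSO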
# [3] = growth inhibition, single agents and combos, ICB984, cell-based, cisplatin or BGB combos, synergistic combos for chromothripsis tumors (AID 1671451; call rule not given here;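 note: cells exposed for 96 hours before readout; 0% = vehicle DMSO and 100% = killing by high DMSO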); settings: ICB984 medulloblastoma cells, drug combinations, stronger effect = higher value
# [4] = growth inhibition, single agents and combos, LFS_MB_1R, cell-based, cisplatin or BGB combos, synergistic combos for chromothripsis tumors (AID 1671452); settings: LFS_MB_1R medulloblastoma cells, stronger effect = higher value;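 note: cells exposed for 96 hours before readout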
# [5] = growth inhibition, single agents and combos, HTB85, cell-based, BGB or cisplatin IC20 combos, synergistic combos for chromothripsis tumors (AID 1671453); settings: HTB85 osteosarcoma cells, drug combinations, stronger effect = higher value;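 note: cells exposed for 96 hours before readout; 0% = vehicle DMSO and 100% = high DMSO killing control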
# [6] = growth inhibition, single agents and combos, CRL2098, cell-based, BGB or cisplatin IC20 combos, synergistic combos for chromothripsis tumors (AID 1671454); settings: CRL2098 osteosarcoma cells, drug combinations, stronger effect = higher value;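 note: cells exposed for 96 h before readout; 0% = vehicle DMSO and 100% = killing by high DMSO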
# [7] = growth inhibition, single agents and combos, HD-MB03, cell-based, BGB or cisplatin IC20 combos, synergistic combos for chromothripsis tumors (AID 1671455; in the data active = inhibition above about 83%;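 note: 0% = vehicle DMSO and 100% = high DMSO as cytotoxic control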); settings: HD-MB03 medulloblastoma cells, stronger effect = higher value
# [8] = growth inhibition, single agents and combos, UWB1.289, cell-based, BGB or cisplatin combos, synergistic combos for chromothripsis tumors (AID 1671456); settings: UWB1.289 ovarian carcinoma cells, stronger effect = higher value;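 note: cells exposed to compound for four days; 0% = vehicle DMSO and 100% = killing by high DMSO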
# [9] = growth inhibition, single agents and combos, LFS_MB_2R, cell-based, cisplatin combos, synergistic combos for chromothripsis tumors (AID 1671457); settings: LFS_MB_2R medulloblastoma cells, stronger effect = higher value;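 note: cells exposed to compound for four days before readout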
# [10] = growth inhibition, MDA-MB-436, cell-based, BGB or cisplatin combos, synergistic combos for chromothripsis tumors (AID 1671458; call rule not given here;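 note: cells exposed for 96 hours; 0% = vehicle DMSO and 100% = killing by high DMSO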); settings: MDA-MB-436 breast carcinoma growth inhibition, drug combinations, stronger effect = higher value
# [11] = UWB1.289_BRCA1 ovarian cancer growth, cell-based, BGB or cisplatin combinations (AID 1671459); settings: UWB1.289 BRCA1 ovarian carcinoma, drug combinations, stronger effect = higher value
# [12] = drug combination toxicity in non-malignant astrocytes – cell-based, BGB or cisplatin IC20 combos, cytotoxicity control for chromothriptic childhood tumor combination screen (AID 1671460); settings: Human astrocytes, viability inhibition, drug combinations, at 0.5 µM, stronger effect = higher value;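 note: cells exposed to compounds for 96 hours before viability readout; 0% = vehicle and 100% = killing control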
# [13] = BT084 cell growth, single and combined drugs, ICGC_MB145, cisplatin and BGB IC40 combos (AID 1671461); settings: BT084 medulloblastoma cells, drug combinations, stronger effect = higher value;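 note: cells exposed to drugs for 96 hours; 0% = vehicle DMSO and 100% = high DMSO full killing control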
# [14] = RCMB18 cell growth, single agent and combined, cisplatin and BGB IC40 combos (AID 1671462); settings: RCMB18 medulloblastoma cells, stronger effect = higher value;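 note: cells exposed to compound for four days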
# [15] = CRL1545 cell growth, single agent and combined, cisplatin and BGB IC20 combos (AID 1671464); settings: CRL1545 osteosarcoma cells, stronger effect = higher value;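 note: cells exposed to compound for 96 hours before readout; 0% = vehicle DMSO and 100% = high DMSO killing control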
# [16] = measured here: combination with BGB IC40, at 0.05 µM
# [17] = measured here: with BGB IC20 combination, at 0.5 µM
# [18] = measured here: with cisplatin IC20 combination, at 0.5 µM
# [19] = measured here: combination with cisplatin, at 0.5 µM
# [20] = measured here: combination with cisplatin, at 5 µM
structure (smiles),measurement,setting,value
Cc1cc(C)cc(C(=O)NOCCCCCC(=O)NO)c1,inhibition,"[1]; at 0.5 µM, stronger effect = higher value",-18.6% (inactive)
same,inhibition,"[1]; measured here: combination with BGB IC20, at 0.005 µM",-25.1%
same,inhibition,"[1]; measured here: combination with BGB IC40, at 0.005 µM",-71.8%
same,inhibition,[1]; [16],-38.3%
same,inhibition,"[1]; measured here: combination with cisplatin, at 0.5 µM, stronger effect = higher value",23.3%
same,inhibition,"[1]; measured here: combination with cisplatin, at 5 µM, stronger effect = higher value",101%
same,inhibition,"[2]; BGB combo, at 5 µM",98%
same,inhibition,[2]; at 0.5 µM,16.4% (inactive)
same,inhibition,"[2]; cisplatin combo, at 5 µM",99.6%
same,inhibition,[2]; [17],11.9%
same,inhibition,[2]; [18],14.2%
same,inhibition,"[2]; single agent, at 5 µM",99.6%
same,inhibition,"[3]; BGB IC20 combo, at 0.005 µM",3.29%
same,inhibition,"[3]; BGB IC40 combo, at 0.005 µM",-11.3%
same,inhibition,"[3]; BGB IC40 combo, at 0.05 µM",93.2%
same,inhibition,[3]; at 0.5 µM,-24.3% (inactive)
same,inhibition,"[3]; cisplatin combo, at 0.05 µM",93.4%
same,inhibition,"[3]; cisplatin combo, at 0.5 µM",-27.8%
same,inhibition,"[3]; cisplatin combo, at 5 µM",-32.7%
same,inhibition,"[3]; measured here: 5 uM single agent, at 5 µM",-20.9%
same,inhibition,[4]; at 0.5 µM,21.5% (inactive)
same,inhibition,[4]; [16],-19%
same,inhibition,[4]; [19],16.6%
same,inhibition,[4]; [20],97%
same,inhibition,[5]; at 0.5 µM,15.3% (inactive)
same,inhibition,"[5]; measured here: with BGB IC20, at 0.5 µM",4.55%
same,inhibition,"[5]; measured here: with BGB IC20, at 5 µM",96.8%
same,inhibition,"[5]; measured here: with cisplatin IC20, at 0.5 µM",32.1%
same,inhibition,"[5]; measured here: with cisplatin IC20, at 5 µM",99.4%
same,inhibition,"[5]; single agent, at 5 µM",98.4%
same,inhibition,[6]; at 0.5 µM,-44.3% (inactive)
same,inhibition,"[6]; measured here: combination with BGB at IC20, at 0.5 µM",-68.4%
same,inhibition,"[6]; measured here: combination with cisplatin at IC20, at 0.5 µM",-43.7%
same,inhibition,[7]; at 0.5 µM,53.4% (inactive)
same,inhibition,"[7]; measured here: combo with BGB at IC20, at 0.5 µM",36.6%
same,inhibition,"[7]; measured here: combo with cisplatin at IC20, at 0.5 µM",95.8%
same,inhibition,[8]; at 0.5 µM,35% (inactive)
same,inhibition,"[8]; measured here: inhibition with BGB combination, at 0.05 µM",-9.28%
same,inhibition,"[8]; measured here: inhibition with cisplatin combination, at 0.05 µM",-8.14%
same,inhibition,[9]; at 0.5 µM,8.45% (inactive)
same,inhibition,[9]; [19],32.9%
same,inhibition,[9]; [20],102%
same,inhibition,[10]; at 0.5 µM,7.8% (inactive)
same,inhibition,"[10]; measured here: BGB combination, at 0.5 µM",-12.2%
same,inhibition,"[10]; measured here: BGB combination, at 5 µM",42.5%
same,inhibition,"[10]; measured here: cisplatin combination, at 0.5 µM",-3.09%
same,inhibition,"[10]; measured here: cisplatin combination, at 5 µM",53.9%
same,inhibition,"[11]; BGB combination, concentration series, at 5 µM",92.6%
same,inhibition,[11]; at 0.5 µM,33.7% (inactive)
same,inhibition,"[11]; cisplatin combination, concentration series, at 5 µM",110%
same,inhibition,[12],38% (inactive)
same,inhibition,[12]; measured here: combo with BGB IC20,37.9%
same,inhibition,[12]; measured here: combo with cisplatin IC20,25.6%
same,inhibition,[13]; at 0.5 µM,35.6% (inactive)
same,inhibition,"[13]; cisplatin combination, at 0.5 µM",32.4%
same,inhibition,"[13]; cisplatin combination, at 5 µM",98.6%
same,inhibition,"[13]; measured here: BGB IC40 combination 0.05 uM, at 0.05 µM",-14.5%
same,inhibition,"[13]; single agent, at 5 µM",105%
same,inhibition,[14]; at 0.5 µM,21.6% (inactive)
same,inhibition,"[14]; cisplatin combo, at 5 µM",92.9%
same,inhibition,"[14]; measured here: BGB IC40 combination, at 0.05 µM",-1.76%
same,inhibition,[14]; [19],22.3%
same,inhibition,"[14]; single agent, at 5 µM",89.9%
same,inhibition,[15]; at 0.5 µM,75.7% (inactive)
same,inhibition,[15]; [17],64.9%
same,inhibition,[15]; [18],80.7%
same,inhibition,"[15]; single agent, at 0.05 µM",5.92%
same,inhibition,"[15]; single agent, at 5 µM",72.3%
